In PubChem BioAssay AID720598 (Broad Institute, 2013) one finds outcome data, which are given here for two compounds.

This experiment in a line: time-course viability loss in HT-29 cells – cell-based, CellTiter-Glo, multiple timepoints, dry powder, HRas target identification project, dose response (AID 720598). Particulars: HT-29 viability, CellTiter-Glo ATP luminescence, 8-48 h; series mostly up to 35 µM.

Entries with a potency or affinity are not part of this list. Calls of active or inactive are those of the source.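 Rule for the calls: active = viability drop at all three exposure times, fitted half-maximal dose at most twice the top valid dose; inconclusive = exposure times disagree in their calls; inactive = inactive at every exposure time.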

Consider `Cc1onc(C(=O)N2CCN(C(c3ccncc3)c3ccncc3)CC2)c1[N+](=O)[O-]`, for which the compound was called inactive.
Then `CCC(=O)N(c1ccc(OC)c(Cl)c1)C(C(=O)NCCc1ccccc1)c1cccs1` (configuration not stated), with “inactive”.
